Assay outcomes (PubChem BioAssay)
Compounds with a hit are over-represented: about 19% of the library has one in this group of screens.
TDP1 cell CPT – DT40-hTDP1 cell growth loss with CPT | chicken DT40 Tdp1-/-;hTDP1 cells + 20 nM CPT, ATP luminescence, 48 h | Potency, µM (doses to about 46.2 µM), inactives show at the top dose activity change, negative = growth inhibition, usual class: inhibitors | actives 12% (n = 420,000) | AID 686979; also: potency is read from the fitted curve at half-maximal effect; nearly all actives have a fitted effect of over 55% in size
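Chicken DT40 Tdp1-/- cells complemented with human TDP1, 400 cells/well, exposed to compounds plus 20 nM camptothecin for at least 48 h at 37 C; viability read as ATP content by CellTiter-Glo luminescence.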
HT1080NT lethal – kills 2HG-producing HT-1080-NT fibrosarcoma cells. HT-1080-NT fibrosarcoma viability, CellTiter-Glo ATP luminescence, 48 h. Potency, µM (highest dose often 46.1 µM), without a hit: at the top dose activity, negative = less viability, usual class: cytotoxic. actives 1.6% (n = 360,000);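 also: NT is the 2HG producing partner of a matched IDH1 knockdown line; potency is read from the fitted curve at half-maximal effect; 0% = DMSO-treated cells and -100% = media-only wells without cells; nearly all actives have a fitted effect of over 55% in size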
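Luminescent CellTiter-Glo readout after 48 hours of compound exposure at 37 degrees C defined viability of HT-1080-NT cells. Activity was normalized to DMSO wells and cell-free media wells; concentration-response curves were fitted and assigned curve classes.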
IL-1B inflam inh – blocks inflammasome-driven IL-1 beta release; THP-1 LPS/ATP IL-1B secretion, AlphaLISA, 16 h; active compounds read low; activity change, % at 57.5 µM; actives 4.7% (n = 360,000); AID 743279; in the data active = activity change below about -50%; inconclusive = mostly about -30% to -49%
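THP-1 cells pretreated 1 hr with compounds (up to 57.5 uM final), then stimulated with LPS (250 ng/mL final) plus ATP (1.25 mM final); secreted IL-1B measured by AlphaLISA after 16 hr, decreased signal indicating inhibition.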
TDP1 cell noCPT – qHTS for Inhibitors of human tyrosyl-DNA phosphodiesterase 1 (TDP1): qHTS in cells in absence of CPT | actives 15% (n = 420,000) | DT40 Tdp1-/- hTDP1 cells, no CPT, ATP luminescence, 48 h | Potency, µM (series often up to 46.2 µM), for the others: top-dose activity change, negative = growth inhibition, actives largely listed as inhibitors; also: potency is read from the fitted curve at half-maximal effect; nearly all actives have a fitted effect of over 55% in size
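Growth of hTDP1-complemented DT40 Tdp1-knockout cells is measured by ATP luminescence after at least 48 hr compound exposure at 37 °C, with DMSO substituting for the 20 nM CPT used in the parallel screen.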
HT1080 IDH1KD tx – HT-1080 IDH1 knockdown cell toxicity (counter line) | HT-1080 IDH1 knockdown viability, ATP luminescence, 48 h | actives 2% (n = 360,000) | AID 686971 | Potency, µM (doses to about 46.1 µM), for the others: at the highest dose activity, negative = toxicity, actives largely listed as cytotoxic;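 also: potency is read from the fitted curve at half-maximal effect; 0% = DMSO wells and -100% = cell-free medium wells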
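IDH1KD HT-1080 cells, 750/well, RPMI + 5% FBS; compound pinned after 2 h settling; 48 h, 37 °C; CellTiter-Glo luminescence; % activity normalised to DMSO and no-cell wells; curves fitted, classed by r2 and efficacy.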
* marks the source's active call; other numbers are inactive results; ? = inconclusive; . = not tested or not shown; [ ] = dose if it differs, or a comment. Unless noted, calls follow the shape of the dose curve; as a rule, active = well fitted curve in the direction sought with a large enough effect; inconclusive = small, poorly fitted or top-dose-only effect, or another doubt; inactive = no such curve, though single readings can be large; an effect the other way counts as inactive or inconclusive. Unless noted, % is scaled to controls: 0 for no effect and ±100 for the full control effect.

SMILES	TDP1 cell CPT	HT1080NT lethal	IL-1B inflam inh	TDP1 cell noCPT	HT1080 IDH1KD tx
Cc1ccc(S(=O)(=O)NCc2ccccc2NS(=O)(=O)c2ccc(C)cc2)cc1	?	-24%	8	?	-26%
CCSc1nc(N)nc2c1ncn2C1OC(CO)C(O)C1O (stereo unspecified)	-18%	-1%	41	-20%	-4%
COc1ccc(-c2cc(C(=O)Nc3ccccc3N3CCOCC3)c3ccccc3n2)cc1OC	7.3µM*	-10%	-52*	4.6µM*	?
CCc1ccc(NC(=O)c2ccc(F)c(S(=O)(=O)NC3CCCCCC3)c2)cc1	?	.	.	21µM*	.
Cc1cccc(N2CCN(C(=O)CN3C(=O)NC(C)(C4CC4)C3=O)CC2)c1C (stereo unspecified)	?	14%	-5	?	11%
O=C(NCCC1=CCCCC1)c1ccc(Br)o1	8.2µM*	16%	5	9.2µM*	12%
Cc1cc(NC(=O)CN2C(=O)/C(=C/c3ccccc3F)SC2=S)no1	15%	-11%	2	2%	-2%
C/C(=N/NC(=O)c1cc(-c2ccccc2)nc2c(Cl)cccc12)c1cccnc1	10%	-3%	-1	-28%	?
O=C(NCCN1C(=O)S/C(=C\c2ccc(Cl)c(Cl)c2)C1=O)C1COc2ccccc2O1 (stereo unspecified)	?	2%	-56*	?	6%
CN=C(c1ccc(C)cc1)n1c(=S)nc(-c2ccc(C)cc2)n(C)c1=S	?	2%	23	18µM*	0%
CN(C)c1cccc2c1c(NC(=O)Nc1ccc(F)cc1F)nn2C	?	4%	-53*	?	4%
O=C(OCC(=O)N1N=C(c2ccc(Cl)cc2)CC1c1ccco1)c1cncc(Br)c1 (stereo unspecified)	?	2%	?	23µM*	-18%
COc1cc2c(cc1O)C(Cc1ccc(O)cc1)[N+](C)([O-])CC2 (stereo unspecified)	-19%	6%	5	-4%	12%
CCc1nc2ccc(C(=O)Nc3ccc(C(N)=O)cc3)cn2c1N(C)CCC(C)C	18µM*	?	-23	23µM*	-23%
O=C(Cc1ccccc1F)Nc1nc(-c2ccc(F)cc2)cs1	8.2µM*	?	-94*	5.8µM*	?
Nc1cc(Nc2ccc(Br)cc2)nc(N)n1	-26%	-19%	-71*	?	-21%
O=C(NN=C1CCCC1)c1n[nH]c2c1CCC2	1%	2.6µM*	109	8%	3.7µM*
COc1ccc(N2CCN(C(=O)c3cnc(SC)nc3C)CC2)cc1	0%	.	.	-13%	.
CN(C)C(=O)CCC(=O)NCC1Cc2cccc(-c3ccccc3C(F)(F)F)c2O1 (stereo unspecified)	?	.	.	-23%	.
COc1ccc2[nH]c(C)c(CCNC(=S)Nc3ccccc3C)c2c1	18µM*	-3%	-10	?	-2%
CC(=O)C1=CCC(c2ccc(Cl)cc2)N(S(=O)(=O)c2ccccc2)C1 (stereo unspecified)	21µM*	-28%	-12	18µM*	-21%
CCC1CCCCN1C(=O)CSc1nc(-c2ccc(OC)cc2)cc(C(F)(F)F)n1 (stereo unspecified)	23µM*	.	.	9.2µM*	.
Cc1nc(C(F)(F)F)ccc1C(=O)N1CCC1(C)C(=O)NS(=O)(=O)c1ccc(C(C)(C)C)cc1 (stereo unspecified)	-27%	20%	2	-2%	?
CCOC(=O)Cc1c(C)nc2c(-c3ccc(Cl)cc3)c(C)[nH]n2c1=O	23µM*	13µM*	42	23µM*	10µM*
Cc1nn(Cc2ccccc2Cl)c(C)c1NC(=O)c1nc2ncccn2n1	13µM*	0%	9	13µM*	-2%
SMILES	TDP1 cell CPT	HT1080NT lethal	IL-1B inflam inh	TDP1 cell noCPT	HT1080 IDH1KD tx
O=C(CNc1cccc(F)c1)N1CCc2ccccc2C1	-10%	5%	26	9%	17%
Cc1cnc(C(=O)Nc2cccc3cccnc23)cn1	0.0073µM*	?	198	0.0092µM*	?
C=CCN(Cc1nc(-c2cc(OC)ccc2OC)oc1C)C1CCS(=O)(=O)C1 (stereo unspecified)	3%	8%	27	-10%	4%
C#CC[N+](C)(C)CC#Cc1ccccc1	-2%	-19%	-66*	-11%	-5%
CC(=O)N(C1=C(N2CCOCC2)C(=O)c2ccccc2C1=O)c1ccc(C(=O)O)cc1	?	-12%	18	?	-4%
Cc1cc(C)c(S(=O)(=O)Nc2cccc(-c3cn4ccccc4n3)c2)c(C)c1	18µM*	.	.	29µM*	.
Cc1cccc(N2CCN(c3nc4ccc(Cl)cc4n4cnnc34)CC2)c1C	21µM*	18%	22	?	16%
Cc1cc(C)nc(SCC(=O)NC2=NN=C(c3ccc(Br)cc3)CS2)n1	13µM*	22µM*	-83*	13µM*	16µM*
OCc1cn(-c2ccccc2)nc1-c1ccc(Br)cc1	-2%	12%	-8	-1%	1%
O=C(NCc1ccc2c(c1)OCO2)c1ccc2c(c1)N(Cc1ccccc1F)C(=O)c1ccccc1S2=O (stereo unspecified)	-34%	.	.	21µM*	.
Cc1[nH]n(-c2ccccc2)c(=O)c1/C=N/n1c(C)nc2ccccc2c1=O	?	-5%	15	?	-8%
CC1CCCN(C(=S)SCC(=O)O)C1 (stereo unspecified)	-3%	21%	-2	13%	18%
c1cncc(OC2CCN(Cc3ccc4c(c3)CN(Cc3ccc5c(c3)CCO5)CCO4)CC2)c1	-9%[9.04 µM]	.	.	18µM*	.
COc1ccccc1OCc1ccc(C(=O)NN)o1	15%	0%	12	5%	-1%
O=C(O)CN1C(=O)c2cccc(Oc3ccc(Cl)cc3)c2C1=O	-1%	9%	3	-9%	6%
COc1ccc(NC(=O)C2CCCN(S(=O)(=O)c3cccs3)C2)cc1OC (stereo unspecified)	?	-4%	-1	?	0%
Cc1noc(/C=C/N(C)C)c1S(=O)(=O)N1CCCC(C(=O)NCCC2=CCCCC2)C1 (stereo unspecified)	21µM*	-4%	-28	16µM*	-1%
CC(Sc1ncn[nH]1)C(=O)Nc1cc(C(F)(F)F)ccc1Cl (stereo unspecified)	-1%	-2%	-18	-23%	0%
Cc1cccc(-c2noc(CN(C(=O)c3c(-c4ccccc4Cl)noc3C)C(C)C)n2)c1	21µM*	-1%	-14	18µM*	-1%
Cc1ccc2c(c1)c1c3n2CCN(CC(O)CNC(C)C)C3CCC1 (stereo unspecified)	?	?	-57*	?	-25%
